Among all 5,500 compounds or so, about 2,000 (36%) were called active. Inconclusive results (about 18%) are left out. Cut-off read from the data, not from the text of the source: active = normalized growth mostly below about 0.91 (no sharp cut-off); inconclusive = no clear call, values can overlap the other calls; inactive = mostly above about 0.92. This is one part of the list.
Assay: chemical genetic growth profiling, strain panel (AID 1159580);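 note: tested at 20 µM; growth read once vehicle control cultures reached saturation at 30 °C; 1 = growth at the plate median or of vehicle wells; lower values mean less growth of the strain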
Conditions: S. cerevisiae deletion strains, growth OD

Measured: normalized growth

COc1c(Cl)ccc(Cl)c1C(=O)O
inactive: locus YAL013W, strain DEP1, active compounds read low 1.01 | locus YAL021C, strain ccr4, active compounds read low 0.972 | locus YAL026C, strain drs2, active compounds read low 0.988 | locus YAL030W, strain snc1, active compounds read low 0.984 | locus YBL061C, strain skt5, active compounds read low 0.977 | locus YBR009C, strain hhf1, active compounds read low 0.988 | locus YBR021W, strain FUR4, active compounds read low 1.02 | locus YBR023C, strain chs3, active compounds read low 0.995 | locus YBR171W, strain sec66, active compounds read low 0.977 | locus YBR229C, strain ROT2, active compounds read low 0.999 | locus YBR231C, strain swc5, active compounds read low 0.968 | locus YBR279W, strain paf1, active compounds read low 0.982 | locus YCL011C, strain gbp2, active compounds read low 0.981 | locus YCL016C, strain dcc1, active compounds read low 0.986 | locus YCL029C, strain bik1, active compounds read low 1.02 | locus YCL061C, strain MRC1, active compounds read low 0.985 | locus YCL069W, strain vba3, active compounds read low 0.984 | locus YCR088W, strain abp1, active compounds read low 0.978 | locus YDL005C, strain med2, active compounds read low 0.975 | locus YDL035C, strain GPR1, active compounds read low 1.02 | locus YDL040C, strain nat1, active compounds read low 0.977 | locus YDL074C, strain BRE1, active compounds read low 1.04 | locus YDL101C, strain DUN1, active compounds read low 1.01 | locus YDL134C, strain PPH21, active compounds read low 1.01 | locus YDL185W, strain tfp1, active compounds read low 1.02 | locus YDL192W, strain arf1, active compounds read low 1.02 | locus YDR001C, strain nth1, active compounds read low 0.985 | locus YDR069C, strain doa4, active compounds read low 0.976 | locus YDR101C, strain arx1, active compounds read low 1.01 | locus YDR137W, strain rgp1, active compounds read low 1.01 | locus YDR150W, strain NUM1, active compounds read low 1 | locus YDR159W, strain sac3, active compounds read low 0.972 | locus YDR162C, strain NBP2, active compounds read low 1.01 | locus YDR195W, strain ref2 0.919 | locus YDR297W, strain sur2, active compounds read low 0.993 | locus YDR318W, strain mcm21, active compounds read low 1.02 | locus YDR334W, strain swr1, active compounds read low 0.979 | locus YDR335W, strain msn5, active compounds read low 0.985 | locus YDR388W, active compounds read low 1.01 | locus YDR392W, strain spt3, active compounds read low 0.999 | locus YDR502C, strain sam2, active compounds read low 1.01 | locus YEL003W, strain gim4, active compounds read low 0.985 | locus YEL037C, strain rad23, active compounds read low 0.985 | locus YEL061C, strain CIN8 (second series), active compounds read low 0.973 | locus YEL061C, strain CIN8, active compounds read low 0.997 | locus YER015W, strain faa2, active compounds read low 0.981 | locus YER016W, strain bim1, active compounds read low 0.985 | locus YER110C, active compounds read low 1.02 | locus YER111C, strain swi4, active compounds read low 0.96 | locus YER155C, strain BEM2 (second series), active compounds read low 0.982 | locus YER155C, strain BEM2, active compounds read low 1.01 | locus YER167W, strain BCK2, active compounds read low 1.02 | locus YFR010W, strain ubp6, active compounds read low 0.983 | locus YGL078C, strain dbp3, active compounds read low 1.01 | locus YGL086W, strain mad1, active compounds read low 1.01 | locus YGL167C, strain pmr1, active compounds read low 0.984 | locus YGL173C, strain kem1, active compounds read low 0.982 | locus YGL227W, strain vid30, active compounds read low 0.97 | locus YGL240W, strain doc1, active compounds read low 0.961 | locus YGL248W, strain PDE1, active compounds read low 1.01 | locus YGL253W, strain hxk2, active compounds read low 0.993 | locus YGR078C, strain PAC10, active compounds read low 1.01 | locus YGR135W, strain pre9, active compounds read low 1.02 | locus YGR229C, strain SMI1, active compounds read low 1.04 | locus YGR252W, strain gcn5, active compounds read low 1.02 | locus YHR013C, strain ard1, active compounds read low 0.957 | locus YHR027C, strain rpn1, active compounds read low 0.995 | locus YHR030C, strain SLT2, active compounds read low 1.01 | locus YHR079C, strain IRE1 (second series), active compounds read low 1.01 | locus YHR094C, strain hxt1, active compounds read low 1.01 | locus YHR129C, strain ARP1, active compounds read low 1.01 | locus YHR142W, strain chs7, active compounds read low 0.979 | locus YHR200W, strain rpn10, active compounds read low 1 | locus YIL066C, strain RNR3, active compounds read low 1.04 | locus YIL073C, strain SPO22, active compounds read low 1.09 | locus YIL125W, strain kgd1, active compounds read low 1.01 | locus YIR030C, strain dcg1, active compounds read low 1.01 | locus YJL092W, strain hpr5, active compounds read low 0.987 | locus YJL095W, strain BCK1 (second series), active compounds read low 0.99 | locus YJL095W, strain BCK1, active compounds read low 1.02 | locus YJL115W, strain asf1, active compounds read low 0.976 | locus YJL129C, strain trk1, active compounds read low 0.976 | locus YJL134W, strain LCB3, active compounds read low 1.01 | locus YJL154C, strain vps35, active compounds read low 0.992 | locus YJL164C, strain tpk1, active compounds read low 0.987 | locus YJL166W, strain qcr8, active compounds read low 0.997 | locus YJL168C, strain set2, active compounds read low 1.01 | locus YJL187C, strain SWE1 (second series), active compounds read low 1.01 | locus YJL187C, strain SWE1, active compounds read low 0.99

— PubChem BioAssay AID1159580 (chemical genetic matrix, 2015)
